# Bioassay records as filed in PubChem BioAssay.
# APP 5'UTR act = activates APP 5'UTR luciferase reporter; SH-SY5Y APP 5'UTR luciferase reporter, luminescence; zero percent = DMSO vehicle wells; activation, % at 2 µM; hit rate 1% among 190,000; AID 1276;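 active means activation above a set limit, based on mean plus 3 SD of controls, cut at about 140% in these data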
# hcDAF-12 act = activators of H. contortus DAF-12 nuclear receptor; HEK293 hcDAF-12 lit1-tk-luc reporter, luminescence; 0% DMSO, 100% Δ7-dafachronic acid; activation, % at 6.8 µM; hit rate 1.4% among 370,000; AID 652067;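 active means activation above the mean of all tested compounds plus 3 SD, cut at about 5.5% in these data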;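 further: 100% = response to 3 µM Δ7-dafachronic acid high control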
# ssDAF12 agonist = S. stercoralis DAF-12 activation, primary screen | HEK293 ssDAF-12/GRIP1 lit1-tk-luc reporter, luminescence; % of 3 µM dafachronic acid response | hit rate 1% among 370,000 | activation, % at 6.8 µM;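 active means activation above the mean over all tested compounds plus 3 SD, cut at about 0.9% in these data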;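 further: 0% = DMSO-only wells and 100% = 3 µM delta7-dafachronic acid wells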
# hgDAF-12 ag = hgDAF-12 agonism, primary luciferase screen. HEK293 GAL4-hgDAF12 UAS-luciferase reporter, agonist luminescence; normalized to butyrate control. activation, % at 6.8 µM. hit rate 1.8% among 370,000. AID 687014;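 active means activation above a cutoff set at the mean of all screened compounds plus 3 SD, cut at about 10% in these data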;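 further: 0% = DMSO wells and 100% = sodium butyrate wells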
# NF-kB neuron act = NF-kB expression increase, human neuronal cells; NF-kB reporter expression; active compounds read high; fold change at 12.5 µM; hit rate 1.6% among 190,000; AID 1239; in the data active means fold change above about 3.3
# hgDAF12 ag = confirmation of H. glycines DAF-12 agonists; shares compounds with hgDAF-12 ag; HEK293 GAL4-hgDAF12 luciferase reporter, agonist mode; percent of butyrate response; activation, % at 6.8 µM; hit rate 80% among 3,300;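 active means mean activation over triplicate wells above the hit cutoff derived from the earlier primary screen, cut at about 11% in these data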;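 further: 0% = DMSO low control and 100% = 2 mM sodium butyrate high control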
# LXRb DAF12 ctr = LXR-beta agonism as DAF-12 counter-screen; shares compounds with hgDAF-12 ag; HEK293 Gal4-LXR luciferase reporter, 24 h; activation, % at 6.8 µM; 3,300 tested, under 10 active; AID 743051;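 active means mean activation of the triplicate above a set limit carried over from the primary screen, none filed active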
# Target sequence (P55055 whole entry, looked up, the tested form may be a part): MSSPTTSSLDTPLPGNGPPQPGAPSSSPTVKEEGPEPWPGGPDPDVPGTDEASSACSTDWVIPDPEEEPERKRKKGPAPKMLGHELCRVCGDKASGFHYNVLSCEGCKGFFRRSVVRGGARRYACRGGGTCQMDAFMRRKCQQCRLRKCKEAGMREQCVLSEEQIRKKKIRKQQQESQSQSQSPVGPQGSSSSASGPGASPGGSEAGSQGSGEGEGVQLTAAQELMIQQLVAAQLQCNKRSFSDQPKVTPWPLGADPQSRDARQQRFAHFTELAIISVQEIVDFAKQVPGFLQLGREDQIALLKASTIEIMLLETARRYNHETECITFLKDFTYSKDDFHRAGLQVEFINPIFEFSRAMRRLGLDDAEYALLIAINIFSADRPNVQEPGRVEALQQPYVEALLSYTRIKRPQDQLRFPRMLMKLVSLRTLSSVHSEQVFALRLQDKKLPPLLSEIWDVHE
# An asterisk follows results filed as active; . = not tested or not shown. In the library only some 3.4% were active in any assay of this set; here they are far more common.
SMILES,APP 5'UTR act,hcDAF-12 act,ssDAF12 agonist,hgDAF-12 ag,NF-kB neuron act,hgDAF12 ag,LXRb DAF12 ctr
CCN(CC)c1ccc(NC(=O)CSc2nc3ccccc3c(=O)n2-c2ccc(C)cc2)cc1,.,-3,-1,3,.,.,.
CN(C)c1ccc(-c2csc(C(O)c3ccccc3)n2)cc1 (configuration not stated),.,4,0,14*,.,19*,1
Cc1ncc(C(=O)Nc2ccccc2)[nH]1,.,4,1,21*,.,13*,0
COC(=O)c1cc(=O)n(Cc2ccc3c(c2)OCO3)c(=Nc2ccc(F)cc2)s1,-8,1,-1,2,0.91,.,.
COc1ccc2c(c1)CN1C(=O)N(Cc3ccccc3)S(=O)(=O)CC21 (configuration not stated),.,-1,0,4,.,.,.
O=c1oc(Nc2cccc(F)c2)nc2ccccc12,68,3,0,8,2.2,.,.
COCCCNc1nc2c(-c3ccc(Cl)cc3)nnn2c2ccccc12,4,3,-1,-1,1.1,.,.
COc1ccc(-c2nc(-c3ccccc3OC)no2)cc1OC,31,0,0,6,1.2,.,.
Cc1ccc(NC(=O)N2CCC(c3ccccc3)C2)cc1C (configuration not stated),143*,3,0,15*,5.7*,19*,1
COCCNC(=O)/C(C#N)=C/c1cc(C)n(C2CCCCC2)c1C,144*,4,0,20*,3,8,1
O=C1C[C@H](C(=O)Nc2ccc(Cl)cc2)[C@@H](c2ccccc2)O1,.,0,0,0,.,.,.
COc1ccc(C(=O)Nc2cc(C)on2)c(OC)c1,.,3,0,15*,.,13*,1
COCCN1C(=O)C2=C(C1=O)C1N(C)c3ccccc3[C@@]13C[C@@H](CO)N(C(C)=O)C3=N2 (some centres not stated),.,2,-1,-3,.,.,.
Cc1cc(C(=O)N/N=C/c2ccccc2)c(C)o1,.,1,-2,1,.,.,.
Cc1csc(NC(=O)c2ccc3c(c2)OCO3)n1,.,4,-1,17*,.,16*,1
CCCSc1nnc(-c2ccco2)n1C,.,-1,-1,3,.,.,.
N#Cc1ccccc1OCc1nnc(-c2ccccc2Br)o1,.,4,0,15*,.,11*,1
O=C(Nc1nc2ccccc2[nH]1)c1cccc([N+](=O)[O-])c1,113,2,0,16*,.,14*,1
OC(c1ccccc1)c1nc(-c2cc3ccccc3o2)cs1 (configuration not stated),.,5,0,17*,.,15*,1
O=C(Cc1ccccc1)NC1CCCCN(Cc2cccc(Cl)c2)C1=O (configuration not stated),.,-2,-2,3,.,.,.
O=C(N/N=C1/CC2C=CCC12)c1cccs1 (configuration not stated),.,4,1.1*,15*,.,4,0
Nc1nc(SCC(=O)c2cc3ccccc3o2)n[nH]1,23,1,0,2,0.94,.,.
C=CCc1c(C)nc2cc(-c3ccc(C)cc3)[nH]n2c1=O,.,6.3*,1.0*,14*,.,11*,1
CCCSc1nsc(NC(=O)CCC)n1,194*,4,0,19*,6.4*,15*,1
CC(=O)c1ccc(NC(=S)NCCc2cccc(Cl)c2)cc1,51,1,-1,17*,1.2,12*,0
SMILES,APP 5'UTR act,hcDAF-12 act,ssDAF12 agonist,hgDAF-12 ag,NF-kB neuron act,hgDAF12 ag,LXRb DAF12 ctr
c1ccc(-c2cc3nccc(-c4ccccn4)n3n2)cc1,100,4,0,23*,3.2,16*,1
CCCOc1ccc(-c2c(=O)n(O)c3ccccc3[n+]2[O-])cc1,.,6.2*,-1,20*,.,13*,0
Cc1cc(CNC(=O)c2cc(COc3ccc(F)c(F)c3)on2)nn1C,.,5.7*,0,15*,.,14*,0
Cc1cccc(NC(=O)COc2ccc(Br)cc2/C=N/O)c1,85,5,0,15*,2.6,11*,0
O=C(Nc1ccc2c(c1)CCC2)c1cc(F)cc(F)c1,.,0,0,14*,.,13*,0
CC(=O)CC[C@@H]1CC[C@]2(CCCN(C(=O)C3CCCC3)C2)O1,.,3,-1,-2,.,.,.
c1ccc(-c2noc(-c3cccnc3)n2)nc1,75,1,0,14*,1.8,12*,0
C=CCn1cccc(C(=O)Nc2ccc(Cl)cc2)c1=O,.,-1,-1,3,.,.,.
CC(C)Cc1ccc(/C=C/C(=O)N2CCCCC2)cc1,86,3,0,16*,4.2*,14*,0
Cn1c(N)c(C(=O)Nc2ccc3ccccc3c2)sc1=S,143*,3,-1,15*,1.5,13*,1
CC(C)Sc1nsc2nc(=O)c(/C=C3\C=Nc4ccccc43)c(N)n12,-12,-1,-1,5,1.1,.,.
O=C(CSc1nnc(-c2ccccc2)n1Cc1ccco1)Nc1ccc(OCc2ccccc2)cc1,.,-2,-1,3,.,.,.
CN1/C(=C/c2cc[n+](C)c3ccccc23)C=Cc2ccccc21,-2,.,.,.,0.94,.,.
CCOC(=O)N1CCN(C(=O)C[C@@H]2C(=O)N(CCc3ccc(Cl)cc3)/C3=C/CCCCC[C@@]32C(=O)OCC)CC1,.,-3,-1,-5,.,.,.
Cc1ccccc1NC(=O)OCCN1CCCC12CCC(c1ccccc1)CC2 (configuration not stated),.,-1,-2,-2,.,.,.
O=C(COC(=O)c1cccc(S(=O)(=O)N2CCc3ccccc32)c1)Nc1ncc(C(F)(F)F)cc1Cl,-4,-1,-1,1,0.88,.,.
C/C(=N\Nc1nccnc1Cl)c1ccc(Br)cc1,.,5.8*,0,17*,.,6,0
CSc1nc(N)n2nc(C)cc2n1,.,0,-1,-2,.,.,.
O=C(Cn1nc(-c2ccccc2)ccc1=O)NCCc1cccc(F)c1,.,-2,-2,1,.,.,.
COc1ccc2c(c1)CN1C(=O)N(CCc3ccccc3)S(=O)(=O)CC21 (configuration not stated),.,1,-1,5,.,.,.
CCN1CCN(C(=O)c2ccc(-c3nc4ccccc4s3)s2)CC1,131,4,1,17*,4.2*,11*,1
COc1ccc(Cn2ccc3ccc(-c4ccc5ccn(C(=O)C6CCCCC6)c5c4)cc32)cc1,.,0,-1,3,.,.,.
CCOC(=O)C1(Cc2cccc(OC)c2)CCCN(C(=O)c2ccccc2C)C1 (configuration not stated),.,-1,-1,3,.,.,.
O=C(NNCc1ccccc1)c1ccccc1,.,3,1,16*,.,12*,1
CCn1c(=O)c(C(=O)Nc2ccccc2)c(O)c2ccccc21,.,4,0,2,.,.,.
COc1cccc(C(=O)Nc2nc(C)cs2)c1,164*,2,0,15*,3.7*,14*,1
O=C(Nc1ccccc1)c1ccc(F)cc1F,.,2,0,2,.,.,.
